From PubChem BioAssay
Wnt bcat act = Wnt/beta-catenin pathway activation | AID 743398 | Wnt/beta-catenin reporter cell assay, activator, plate reader | activation, % at 9.35 µM | 300,000 tested, 1.2% active; in the data active means activation above about 30%, passing the limit was not always enough; inconclusive means no clear call, values can overlap the other calls
esBAF inh = blocks esBAF chromatin remodeling in mouse ES cells; Bmi1-luciferase knock-in reporter, 24 h; 100% = twice the neutral-well signal; reporter increase, % at 12.5 µM; 350,000 tested, 2% active; in the data active means activation above about 40%; inconclusive means no clear call, values can overlap the other calls;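 further: a rise in the Bmi1 reporter signal indicates esBAF inhibition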
MITF act = MITF TRPM1 promoter activation in melanoma cells | AID 588334 | SK-MEL-5 TRPM1-promoter luciferase, 24 h; % of positive control, neutral wells = 0 | activation, % at 12.5 µM | 300,000 tested, 0.75% active;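 active means mean activation of at least 80% with every replicate also reaching 80%; inconclusive means mean reaches 80% but some replicate falls short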
AHR activator = activators of human aryl hydrocarbon receptor; P35869; AHR-responsive luciferase reporter cells, luminescence; 320,000 tested, 2.5% active; activation, % at 5 µM; AID 2796; in the data active means activation above about 47%
Target sequence (P35869 whole entry, looked up): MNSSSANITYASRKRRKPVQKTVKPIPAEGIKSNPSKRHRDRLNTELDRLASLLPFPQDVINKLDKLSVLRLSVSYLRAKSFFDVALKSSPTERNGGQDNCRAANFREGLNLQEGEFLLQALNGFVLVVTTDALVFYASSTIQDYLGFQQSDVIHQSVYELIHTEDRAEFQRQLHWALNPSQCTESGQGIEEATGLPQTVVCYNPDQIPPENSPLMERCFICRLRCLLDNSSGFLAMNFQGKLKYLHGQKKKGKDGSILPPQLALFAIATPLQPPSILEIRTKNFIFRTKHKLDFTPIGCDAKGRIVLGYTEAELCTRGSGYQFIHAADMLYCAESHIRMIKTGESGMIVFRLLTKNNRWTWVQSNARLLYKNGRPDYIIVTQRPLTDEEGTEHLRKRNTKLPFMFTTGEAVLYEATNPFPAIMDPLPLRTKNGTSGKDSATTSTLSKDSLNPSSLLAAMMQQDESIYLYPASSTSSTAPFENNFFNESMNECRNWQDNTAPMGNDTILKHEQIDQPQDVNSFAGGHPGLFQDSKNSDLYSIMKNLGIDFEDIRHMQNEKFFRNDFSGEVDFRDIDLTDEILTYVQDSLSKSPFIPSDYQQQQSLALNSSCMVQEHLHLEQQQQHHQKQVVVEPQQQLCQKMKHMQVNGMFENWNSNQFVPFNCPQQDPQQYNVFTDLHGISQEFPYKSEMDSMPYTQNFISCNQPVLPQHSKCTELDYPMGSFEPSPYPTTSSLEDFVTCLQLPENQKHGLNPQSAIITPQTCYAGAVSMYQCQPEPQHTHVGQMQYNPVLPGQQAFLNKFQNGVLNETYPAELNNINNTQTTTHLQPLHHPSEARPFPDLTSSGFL
FXN GAA850 act = frataxin GAA850 promoter activation. HEK293 lucGAA850 FXN promoter luciferase reporter, 24 h; percent of 10 µM SAHA response. activation, % at 6 µM. 360,000 tested, 0.56% active. AID 540364;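 active means activation above the average of all compounds screened plus 3 SD, cutoff fixed separately per campaign, cut at about 7.5% in these data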
Each line names hits and unclear results; the compound was inactive in the other large screens. A selection: hits, their analogues and other compounds. The true share with any hit is near 4.2%.

O=C(COC(=O)c1cccc(O)c1)c1ccccc1	Wnt bcat act 53
CN(C)CCCNC(=O)C[C@@H]1CC[C@H]2[C@H](COc3ccc(NC(=O)c4ccc5c(c4)OCO5)cc3C(=O)N2C)O1	none (no result: Wnt bcat act, MITF act, AHR activator, FXN GAA850 act)
COc1cccc(CNc2ccc3c(c2)nc(C)n3C)c1OC	AHR activator 67
C/C=C/c1cnc2c(c1)C(=O)N([C@@H](C)CO)C[C@H](C)[C@@H](CN(C)Cc1ccc3c(c1)OCO3)O2	none (no result: Wnt bcat act, MITF act, AHR activator, FXN GAA850 act)
O=C(c1ccccc1)c1ccccn1	none (no result: esBAF inh)
CCCC(=O)Nc1ccc2c(c1)OC[C@H](C)NC[C@@H](C)[C@@H](OC)CN(C)C2=O	none (no result: Wnt bcat act, MITF act, AHR activator, FXN GAA850 act)
CC(C)C(=O)N1CCC1(C)C(=O)Nc1cc(-c2ccccc2)nn1C (stereo not drawn)	esBAF inh 49.9 (no result: MITF act, AHR activator)
CC1CCCCN1C(=O)CSc1nnc(-c2ccc(Cl)s2)o1 (stereo not drawn)	esBAF inh 63 (no result: Wnt bcat act)
COCC(=O)N1[C@H](C#N)[C@H](c2ccc(C3=CCCCC3)cc2)[C@H]1CO	none (no result: Wnt bcat act, MITF act, AHR activator, FXN GAA850 act)
C[C@@H]1CN([C@@H](C)CO)C(=O)Cc2cc(N(C)C)ccc2O[C@H]1CN(C)Cc1ccc(C(=O)O)cc1	none (no result: Wnt bcat act, MITF act, AHR activator, FXN GAA850 act)
O=C(Nc1nc(-c2cccs2)cs1)c1ccc(Cl)s1	none
Cc1ccc(S(=O)(=O)N(C)C[C@@H]2Oc3ccc(NS(=O)(=O)c4cccs4)cc3C(=O)N([C@H](C)CO)C[C@H]2C)cc1	none (no result: Wnt bcat act, MITF act, AHR activator, FXN GAA850 act)
N=C1/C(=C\c2ccc(-c3cccc(Cl)c3)o2)C(=O)N=C2SC=C(c3ccccc3)N12	AHR activator 49 (no result: esBAF inh)
CCc1nc2n(n1)C(O)c1cc([N+](=O)[O-])ccc1S2 (stereo not drawn)	Wnt bcat act 42 (no result: esBAF inh, MITF act)
COc1ccc(CN(C)C[C@@H]2OCCCC[C@H](C)Oc3ccc(NC(=O)Nc4ccc(F)cc4)cc3C(=O)N([C@@H](C)CO)C[C@H]2C)cc1	none (no result: Wnt bcat act, MITF act, AHR activator, FXN GAA850 act)
O=C(C[C@@H]1C[C@H]2c3cc(NC(=O)NC4CCCC4)ccc3O[C@H]2[C@H](CO)O1)NCc1ccc(-c2ccccc2)cc1	none (no result: Wnt bcat act, MITF act, AHR activator, FXN GAA850 act)
Cc1oc2ccc(O)cc2c1C(=O)c1ccc([N+](=O)[O-])cc1	none (no result: esBAF inh)
COc1ccc(/C(=N/Nc2ncnc3ccccc23)C(=O)O)cc1	esBAF inh 59, AHR activator 73
Cn1/c(=N/NC(=O)c2ccccc2Br)sc2ccccc21	Wnt bcat act 51.0, AHR activator 47.5 (no result: esBAF inh)
CN(C)CCCn1c(=S)[nH]c2ccccc2c1=O	none
CCOC(=O)c1ccc(NS(=O)(=O)N2CCCCCC2)cc1	esBAF inh 47
CO[C@H]1CN(C)C(=O)c2ccc(NS(C)(=O)=O)cc2OC[C@@H](C)N(CCC(F)(F)F)C[C@@H]1C	none (no result: Wnt bcat act, MITF act, AHR activator, FXN GAA850 act)
Cc1ccc(NC(=O)NC(=O)CN2CCC(C(N)=O)CC2)c(C)c1	esBAF inh 43 (no result: MITF act)
Cc1nn2c(NCCCn3ccnc3)cc(C(C)C)nc2c1-c1ccccc1	AHR activator 48 (no result: esBAF inh)
Cc1n[nH]c(=S)c2nn(-c3ccccc3F)c(C)c12	none (no result: Wnt bcat act, AHR activator)
O=C(C(c1ccccc1)N1CCOCC1)N1CCOCC1 (stereo not drawn)	none (no result: Wnt bcat act, esBAF inh)
CC(=O)Nc1ccc(C(=O)CSc2nnnn2C)cc1	none
O=C(O)C[C@H]1C[C@@H]2c3cc(NC(=O)Nc4ccccc4F)ccc3O[C@@H]2[C@H](CO)O1	none (no result: Wnt bcat act, MITF act, AHR activator, FXN GAA850 act)
CC(NC(=O)c1cc(COc2ccccc2)on1)c1nccs1 (stereo not drawn)	esBAF inh 64.4, MITF act 96.8
Cc1ccc2[nH]c(-c3cccc(N)c3)cc2c1	Wnt bcat act 81.8
C[C@H]1CN([C@@H](C)CO)S(=O)(=O)c2ccc(-c3cccc(F)c3)cc2O[C@H]1CN(C)S(C)(=O)=O	none (no result: Wnt bcat act, MITF act, AHR activator, FXN GAA850 act)
O=C(C[C@H]1C[C@H]2c3cc(NC(=O)Cc4ccncc4)ccc3O[C@H]2[C@H](CO)O1)NCCN1CCCCC1	none (no result: Wnt bcat act, MITF act, AHR activator, FXN GAA850 act)
CC(/C=N/n1c(-c2cc(C)[nH]n2)n[nH]c1=S)=C\c1ccccc1	AHR activator 78 (no result: esBAF inh)
COc1ccc(OCC(=O)N/N=C(\C)c2cccs2)cc1	none (no result: esBAF inh)
COC(=O)c1ccccc1NC(=O)c1ccc(-c2ccc(Br)cc2)o1	none (no result: MITF act)
COc1ccc(CNc2ccc([N+](=O)[O-])cn2)cc1	esBAF inh 62.6
Cc1ccc(CSc2nnc(-c3ccccn3)n2N)cc1	none (no result: esBAF inh, MITF act)
O=c1c(-c2cnn(-c3ccccc3)c2)coc2cc(O)ccc12	esBAF inh 104.6 (no result: Wnt bcat act)
CCOC(=O)c1ccc(NC(=O)C2CCN(S(=O)(=O)CC)CC2)cc1	none
CCCN(CC1CCCO1)C(=O)c1cc(COc2cccc(OC)c2)on1 (stereo not drawn)	none (no result: esBAF inh)
CC(=O)c1c(C)[nH]c(C(=O)N2CCc3ccccc3C2)c1C	AHR activator 48
COc1ccc(C(CNC(=O)c2oc3ccc(Cl)cc3c2C)N2CCCCC2)cc1 (stereo not drawn)	none
O=C(Nc1ccc2c(c1)CN(C(=O)Nc1ccc(F)cc1)CC2)c1ccccn1	esBAF inh 47 (no result: MITF act, AHR activator)
Cc1cc(C)c2c(c1)/C(=C/C(=O)c1ccc(Br)s1)C(=O)N2	none (no result: Wnt bcat act)
Cc1ccc(C(=O)Nc2oc(-c3ccccc3)cc2C#N)cc1	AHR activator 56.5 (no result: MITF act)
O=C(Nc1ccc(Cl)cc1F)c1ccccc1Br	Wnt bcat act 49 (no result: esBAF inh)
COC(=O)c1c(NC(=O)c2cccnc2)sc(C)c1C	AHR activator 71 (no result: Wnt bcat act)
CCS(=O)(=O)N1CCCC(c2nc(-c3cccc(OC)c3)no2)C1 (stereo not drawn)	esBAF inh 67
CCOc1ccc(-c2cnc3cccnn23)cc1	none (no result: MITF act, AHR activator)
COc1ccc2c(c1)Cc1sc(NC(=O)c3ccccc3)nc1-2	Wnt bcat act 51 (no result: esBAF inh)
CCc1ccc(Nc2n[n+](-c3ccccc3)c(-c3ccc(SC)cc3)s2)cc1	none
Nc1cccc(C(=O)OCC(=O)c2ccccc2)c1	Wnt bcat act 40 (no result: esBAF inh)
Cc1ccc2nc(SC(C)C(=O)N3CCCC3)[nH]c2c1 (stereo not drawn)	AHR activator 73 (no result: Wnt bcat act)
CCOCCCn1c(SCC(=O)NCc2ccc3c(c2)OCO3)nc2ccccc2c1=O	AHR activator 70
C[C@H](CO)N1C[C@H](C)[C@@H](CN(C)C(=O)Nc2ccccc2)Oc2ccc(NS(=O)(=O)c3ccccc3)cc2CC1=O	none (no result: Wnt bcat act, MITF act, AHR activator, FXN GAA850 act)
CCOc1cc(C(=O)NC2=NCCS2)cc(OCC)c1OCC	AHR activator 55 (no result: esBAF inh)
CCCN1C(=O)S/C(=C/c2ccc(N3CCOCC3)o2)C1=O	esBAF inh inconclusive (no result: MITF act)
O=C(CSC1=Nc2ccccc2C2CC=NN12)Nc1ccc2c(c1)OCO2 (stereo not drawn)	none (no result: AHR activator)
CCOC(=O)c1ccc(N=NN(C)C)cc1	MITF act 99.0 (no result: esBAF inh)
O=C1c2ccccc2NC(c2ccc(-c3ccccc3F)o2)N1O (stereo not drawn)	Wnt bcat act inconclusive, MITF act inconclusive, AHR activator 53.7
COc1ccc(-c2ccc(C#N)c(SCC(=O)NCc3ccco3)n2)cc1OC	none (no result: esBAF inh, MITF act)
CO[C@H]1CN(C)C(=O)c2cc(NS(=O)(=O)Cc3ccccc3)ccc2OC[C@@H](C)NC[C@H]1C	none (no result: Wnt bcat act, MITF act, AHR activator, FXN GAA850 act)
Cc1cc(Nc2ccc(C)c(Br)c2)n2nc(C)nc2n1	AHR activator 61
Cc1ccc(C(=O)COC(=O)c2cccc([N+](=O)[O-])c2)s1	esBAF inh 46.4
